The values below come from paper PMC4552634, “A New Set of Chemical Starting Points with Plasmodium falciparum Transmission-Blocking Potential for Antimalarial Drug Discovery” (PLoS ONE, 2015).

Structures are written as SMILES. Out of some 13,000 compounds screened, about 3,200 (25%) showed an effect of 50% or more. Some of the results follow.

This assay relates to P. falciparum stage V gametocytes. Also noted: BacTiter-Glo ATP luminescence viability of purified stage V gametocytes in 384-well plates, per cent inhibition versus DMSO. To be noted: 48 h, 5 µM; inhibitor.
The term % Inhibition denotes the drop in the measured response relative to a control, in per cent. For `Cn1cnc2nc(NCCc3ccccc3)nc(NCc3cccc4ccccc34)c21` [TCMDC-131862], the “% Inhibition” value is reported as 52.06%.
As for `c1cc(CNC2CCN(CC3CCCCC3)CC2)cc(-n2ccnc2)c1` [TCMDC-141657], the figure is 70.67%; as for `Clc1ccc(Nc2nc3ccc(Cl)cc3nc2Nc2ccc(Cl)cc2)cc1` [TCMDC-137772], 143.7%; as for `CCCc1cc(N2CCC(N3CCCC3)CC2)nc(Nc2ccc(Cl)cc2)n1` [TCMDC-132386], 18.02%.
Take `COc1cc2c(c(OC)c1OC)C[C@H]1c3c(cc4c(c3-2)OCO4)CCN1C` [TCMDC-138525]: the “% Inhibition” value was -52.76%.
`Cc1ccc2[nH]c3c(c2c1)CC(C(=O)NCCC(C)C)NC31CCN(Cc2ccccc2)CC1` (stereo not shown) [TCMDC-141090]: the “% Inhibition” value was found to be 28.05%.
The same measure for `CC1CCc2sc(-c3nnc(SC(C)C(=O)N4CCCC4)o3)cc2C1` (stereo not shown) [TCMDC-124867]: 8.673%.
With `CC1SC(=S)NC1C(=O)O` (stereo not shown) [TCMDC-131380], the “% Inhibition” value is recorded as 9.711%.
The same measure for `NS(=O)(=O)c1ccc(CNc2ccc3ncc(-c4ccc(Cl)cc4)n3n2)cc1` [TCMDC-136686]: 45.42%.
Regarding `CNCCNCc1ccc(-c2ccc(-c3nc4ccc(F)cc4[nH]3)cc2)cc1` [TCMDC-132832], the “% Inhibition” value was 83.07%.
As for `N=C(N)c1ccc(NCc2cccc(C(=O)O)c2)cc1` [TCMDC-136136], the figure is -78.43%; as for `CCCCn1c(=N)c(C(=O)NCc2cccnc2)cc2c(=O)n3cccc(C)c3nc21` [TCMDC-124382], 12.6%; as for `COc1ccc(-c2nc(-c3ccc([N+](=O)[O-])cc3)no2)cc1OC` [TCMDC-125731], 16.37%.
The same measure for `Clc1ccc(-n2cnc3c(Nc4ccc(Oc5ccccc5)cc4)ncnc32)cc1Cl` [TCMDC-138209]: 88.06%; for `O=C(NCCCN1CCC(NC(=O)c2ccc(-c3cccnc3)cc2)CC1)c1ccc(Cl)c(Cl)c1` [TCMDC-133357]: 16.57%.
The same measure for `CN1CC[C@@H](Oc2cc(CNC(=O)c3ccc(-c4ccc(Cl)cc4)s3)ccc2C(F)(F)F)C1` [TCMDC-136151]: -38.31%; for `Cc1nc2ccc(/C=C/C(=O)NC3CCC(CCN4CCc5ccc(C#N)cc5CC4)CC3)cc2[nH]1` (stereo not shown) [TCMDC-139675]: -3.608%; for `CC(C)NCc1ccc(-c2cccc(-c3nc4ccc(C(F)(F)F)cc4[nH]3)c2)cc1` [TCMDC-132739]: 37.23%.
As for `CN(C)Cc1cccc(-c2ccc(Nc3nccc(NCC(O)c4ccccc4)n3)cc2)c1` (stereo not drawn) [TCMDC-136470], the “% Inhibition” value came out at 73.29%.
As for `Cc1cc(N[C@@H](Cc2ccccc2)C(=O)Nc2ccccc2)nc(NCCc2ccc(F)cc2)n1` [TCMDC-134790], the figure is 26.02%; as for `CC(C)c1sc(-c2ccc(C(C)(C)C)cc2)nc1C(=O)NCCCN1CCCC1=O` [TCMDC-133691], 25.46%; as for `COc1cc2c(cc1OCCN1CCC(N)CC1)N(C(=O)/C=C/c1ccccc1Cl)CC2` [TCMDC-140969], 75.81%.
On to `CNCc1ccc(-c2cccc(CNCc3ccc(-c4ccccc4)cc3)c2)c(C(=O)OC)c1` [TCMDC-139615], for which the “% Inhibition” value was 117.6%.
In the case of `Cc1[nH]nc2ccc(-c3cc(OC[C@@H](N)Cc4ccccc4)cnc3-c3ccc(OCc4cccc(F)c4)cc3)cc12` [TCMDC-136225], the “% Inhibition” value came to 97.54%.
As for `O=C(Nc1ccc2ccccc2n1)c1ccccc1-c1ccccc1` [TCMDC-125339], the figure is -5.994%; as for `NC(=O)c1cccc(Nc2nccc(Nc3ccc(Oc4cccc5ccccc45)cc3)n2)c1` [TCMDC-138599], -18.47%.
The same measure for `COc1ccc(C(=O)Nc2cc(Br)c3c(c2)CNCC3)cc1Br` [TCMDC-139727]: 19.9%; for `COc1ccc(NC(=O)c2ccc3cc4ccccc4cc3c2)cc1N1CCN(C)CC1` [TCMDC-138983]: 82.38%; for `COc1ccc2c(CCNc3nc(SC)ncc3C(=O)NCCc3ccc(F)cc3)c[nH]c2c1` [TCMDC-136796]: 55%.
On to `CC(C)Cc1ccc(N2CCN(CCCCNC(=O)c3ccc(NC(=O)c4cc(C(F)(F)F)cc(C(F)(F)F)c4)cc3)CC2)cc1` [TCMDC-138252], for which the “% Inhibition” value is listed as 6.749%.
As for `CCCCOc1cc2c(cc1OCC)C(C=Cc1ccc(Cl)cc1Cl)=NCC2.Cl` [TCMDC-137450], the figure is 76.64%; as for `COc1ccc(CNCc2ccccc2)cc1-c1ccc(S(=O)(=O)NCCN2CCCC2)cc1` [TCMDC-132247], 102%; as for `CC(C)N(C(=O)CSc1nc2cc(Cl)ccc2c(=O)n1Cc1ccccc1)C(C)C` [TCMDC-123612], 6.529%.
The same measure for `O=C(Nc1ccc(Cl)cc1)Nc1ccc2nonc2c1` [TCMDC-124586]: -84.09%; for `CN(C)C(CNC(=O)c1cc(-c2ccncc2)c(-c2ccc(NC(=O)Nc3cccc(Cl)c3)cc2)o1)c1ccccc1` (stereo not shown) [TCMDC-135781]: -15.22%.
The same measure for `CCNc1cc(C(=O)N[C@@H](Cc2ccccc2)[C@H](O)CNC(CC)c2cccc(Cl)c2)cc(N2CCCCS2(=O)=O)c1` (stereo partly shown) [TCMDC-135221]: 3.057%; for `c1ccc(Oc2ccc(Nc3ccnc4cc(-c5cccc(CN6CCOCC6)c5)ccc34)cc2)cc1` [TCMDC-138475]: -43.1%; for `FC(F)c1nc2ccccc2n1-c1nc(N2CCOCC2)nc(N2CCOCC2)n1` [TCMDC-137004]: 98.45%.
Regarding `Cc1c(C)c2c(c(C)c1O)CCC(C)(CCC(=O)O)O2` (stereo not drawn) [TCMDC-131686], the “% Inhibition” value was determined as -4.216%.
The same measure for `COc1cc2nc(N3CCN(C(=O)c4ccco4)CC3)nc(NCc3ccccc3)c2cc1OC` [TCMDC-132028]: 52.38%; for `CC(C)CCNCc1ccc(OCc2cccc(C(=O)Nc3ccccc3)c2)c(I)c1` [TCMDC-137174]: 28.8%; for `Cc1[nH]c(C)c(-c2ccc(Cl)cc2)c(=O)c1I` [TCMDC-137424]: 41.94%.
As for `Cc1ccc(NC(=O)c2cccc(CN3CCCN(Cc4cccc(O)c4)CC3)c2)cc1F` [TCMDC-135959], the figure is -11.31%; as for `Oc1ccc(-c2nc3c4cc(I)ccc4c4ccc(I)cc4c3[nH]2)cc1` [TCMDC-124199], -25%.
As for `Fc1cccc(C=NNc2ccnc3cc(Cl)ccc23)c1` [TCMDC-123966], the figure is -20.4%; as for `COc1ccc2ncc(C#N)c(CCN3CCC(NCc4cnc5c(c4)OCCO5)CC3)c2n1` [TCMDC-135230], 35.06%.
For the molecule `Cc1cc2ncn(-c3nccc(NCc4cccnc4)n3)c2cc1C` [TCMDC-135879], the “% Inhibition” value came out at 55.3%.
Regarding `COc1ccc(NC(=O)[C@H](Cc2ccccc2)Nc2cc(C)nc(NCCN3CCCC3)n2)cc1` [TCMDC-134924], the “% Inhibition” value worked out at 85.56%.
As for `Cc1cc(N)c2cc(NC(=O)c3cc(C(F)(F)F)cc(C(F)(F)F)c3)ccc2n1` [TCMDC-139377], the figure is 129.8%.
The same measure for `CC(C)CNCc1cccc(-c2ccc(CN(C(=O)c3cccs3)C3CCN(Cc4ccccc4)CC3)cc2)c1` [TCMDC-140569]: 103.7%; for `CC(=O)N[C@H](C(=O)Nc1cccc(-c2ccc(-c3nc4cccc(C)c4[nH]3)s2)c1)C(C)C` [TCMDC-136855]: 31.89%; for `COc1ccc(-c2nonc2NC(=O)c2cccc(Cl)c2)cc1OC` [TCMDC-125401]: 22.75%.
As for `COc1cc2c(=O)c(Cc3ccc(Cl)cc3)c(C)[nH]c2cc1F` [TCMDC-137280], the figure is 22.18%; as for `O=C(Nc1cccc(-c2cccc(-c3nc4ccc(C(F)(F)F)cc4[nH]3)c2)c1)c1cccnc1Cl` [TCMDC-136838], -52.15%; as for `Fc1c(CNCC2CCN(CC3CCCCC3)CC2)cccc1C(F)(F)F` [TCMDC-141348], 4.763%.
For the molecule `NC(=O)C1Cc2ccccc2CN1CC(=O)Nc1ccccc1Sc1ccccc1` (stereo not shown) [TCMDC-124863], the “% Inhibition” value is on record as 48.06%.
The same measure for `CCOC(=O)c1[nH]c2cc(Cl)cc(Cl)c2c1/C=C/C(=O)Nc1ccc(-c2cnc(NC(C)=O)[nH]2)cc1` [TCMDC-137161]: -8.366%; for `CCN(CC)CCN(Cc1ccc(-c2ccc(C(F)(F)F)cc2)cc1)C(=O)Cn1c(CCc2cccc(F)c2F)nc(=O)c2ccc(C(F)(F)F)cc21` [TCMDC-141071]: 34.24%; for `NC(=O)C1CCN(Cc2cccc(-c3cccc(-c4nc5ccc(F)cc5[nH]4)c3)c2)CC1` [TCMDC-132686]: -35.6%.
The same measure for `COc1ccc2nccc([C@@H](O)CN3CCC(NCc4ccc5nc[nH]c(=O)c5c4)CC3)c2c1` [TCMDC-140981]: 0.6377%; for `O=C(NC1CC1)C1CCN(Cc2cc3ccccc3n2Cc2ccc(Cl)cc2)CC1` [TCMDC-125065]: 41.24%; for `CS(=O)(=O)c1cccc(-c2cnc3[nH]cc(-c4ccc(C(=O)O)cc4)c3c2)c1` [TCMDC-136271]: 0.4612%.
Consider `CNCCNCc1ccc(-c2cccc(-c3nc4ccc(F)cc4[nH]3)c2)cc1` [TCMDC-132836], for which the “% Inhibition” value is reported as 79.45%.
The same measure for `CC(C)(C)c1ccc(CN2CCC(CNC(=O)c3cc(-c4ccccc4)nc4ccccc34)CC2)cc1` [TCMDC-139154]: 75.79%.
